In all, about 5,500 compounds went through this assay and about 2,000 (36%) were called active. Inconclusive results (about 18%) are left out. Rule as the data show it: active = normalized growth mostly below about 0.91 (no sharp cut-off); inconclusive = no clear call, values can overlap the other calls; inactive = mostly above about 0.92. This is one part of the list.
Assay: chemical genetic growth profiling, strain panel (AID 1159580);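 also: tested at 20 µM; growth read once vehicle control cultures reached saturation at 30 °C; 1 = growth at the plate median or of vehicle wells; lower values mean less growth of the strain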
Details: S. cerevisiae deletion strains, growth OD

Measured: normalized growth

CC(=O)Oc1ccc(O)cc1
inactive: locus YAL013W, strain DEP1, active compounds read low 0.942 | locus YAL021C, strain ccr4, active compounds read low 1.03 | locus YAL026C, strain drs2, active compounds read low 0.953 | locus YAL030W, strain snc1, active compounds read low 0.994 | locus YBL061C, strain skt5, active compounds read low 0.977 | locus YBR009C, strain hhf1, active compounds read low 0.963 | locus YBR023C, strain chs3, active compounds read low 0.982 | locus YBR171W, strain sec66, active compounds read low 0.974 | locus YBR229C, strain ROT2, active compounds read low 1.02 | locus YBR231C, strain swc5, active compounds read low 0.971 | locus YBR279W, strain paf1, active compounds read low 0.986 | locus YCL011C, strain gbp2, active compounds read low 0.989 | locus YCL016C, strain dcc1, active compounds read low 0.999 | locus YCL029C, strain bik1, active compounds read low 1.03 | locus YCL061C, strain MRC1, active compounds read low 0.993 | locus YCL069W, strain vba3, active compounds read low 0.987 | locus YCR088W, strain abp1, active compounds read low 0.995 | locus YDL005C, strain med2, active compounds read low 0.978 | locus YDL035C, strain GPR1, active compounds read low 0.922 | locus YDL040C, strain nat1, active compounds read low 0.994 | locus YDL074C, strain BRE1, active compounds read low 1 | locus YDL101C, strain DUN1, active compounds read low 1 | locus YDL134C, strain PPH21, active compounds read low 0.89 | locus YDL185W, strain tfp1, active compounds read low 1.03 | locus YDL192W, strain arf1, active compounds read low 1.02 | locus YDR001C, strain nth1, active compounds read low 0.987 | locus YDR069C, strain doa4, active compounds read low 1.02 | locus YDR101C, strain arx1, active compounds read low 1.02 | locus YDR137W, strain rgp1, active compounds read low 0.936 | locus YDR150W, strain NUM1, active compounds read low 0.999 | locus YDR159W, strain sac3, active compounds read low 0.967 | locus YDR162C, strain NBP2, active compounds read low 0.916 | locus YDR195W, strain ref2 0.997 | locus YDR297W, strain sur2, active compounds read low 0.987 | locus YDR318W, strain mcm21, active compounds read low 1 | locus YDR334W, strain swr1, active compounds read low 0.986 | locus YDR335W, strain msn5, active compounds read low 0.995 | locus YDR388W, active compounds read low 1.02 | locus YDR392W, strain spt3, active compounds read low 0.844 | locus YDR502C, strain sam2, active compounds read low 1.02 | locus YEL003W, strain gim4, active compounds read low 0.986 | locus YEL037C, strain rad23, active compounds read low 0.987 | locus YEL061C, strain CIN8 (second series), active compounds read low 0.98 | locus YEL061C, strain CIN8, active compounds read low 1 | locus YER015W, strain faa2, active compounds read low 0.992 | locus YER016W, strain bim1, active compounds read low 1.01 | locus YER110C, active compounds read low 1.04 | locus YER111C, strain swi4, active compounds read low 0.969 | locus YER155C, strain BEM2 (second series), active compounds read low 0.959 | locus YER155C, strain BEM2, active compounds read low 1.01 | locus YER167W, strain BCK2, active compounds read low 0.976 | locus YFR010W, strain ubp6, active compounds read low 0.969 | locus YGL078C, strain dbp3, active compounds read low 1.02 | locus YGL086W, strain mad1, active compounds read low 0.984 | locus YGL167C, strain pmr1, active compounds read low 0.988 | locus YGL173C, strain kem1, active compounds read low 0.975 | locus YGL227W, strain vid30, active compounds read low 0.983 | locus YGL240W, strain doc1, active compounds read low 0.926 | locus YGL248W, strain PDE1, active compounds read low 0.923 | locus YGL253W, strain hxk2, active compounds read low 0.973 | locus YGR135W, strain pre9, active compounds read low 0.99 | locus YGR252W, strain gcn5, active compounds read low 0.87 | locus YHR013C, strain ard1, active compounds read low 0.975 | locus YHR027C, strain rpn1, active compounds read low 0.987 | locus YHR030C, strain SLT2, active compounds read low 0.994 | locus YHR079C, strain IRE1 (second series), active compounds read low 1.02 | locus YHR094C, strain hxt1, active compounds read low 1.02 | locus YHR129C, strain ARP1, active compounds read low 0.994 | locus YHR142W, strain chs7, active compounds read low 0.996 | locus YHR200W, strain rpn10, active compounds read low 1.03 | locus YIL073C, strain SPO22, active compounds read low 0.89 | locus YIL125W, strain kgd1, active compounds read low 1.02 | locus YIR030C, strain dcg1, active compounds read low 1.04 | locus YJL092W, strain hpr5, active compounds read low 0.983 | locus YJL095W, strain BCK1 (second series), active compounds read low 0.996 | locus YJL095W, strain BCK1, active compounds read low 0.976 | locus YJL115W, strain asf1, active compounds read low 0.988 | locus YJL129C, strain trk1, active compounds read low 1.01 | locus YJL134W, strain LCB3, active compounds read low 1.03 | locus YJL154C, strain vps35, active compounds read low 0.985 | locus YJL164C, strain tpk1, active compounds read low 0.975 | locus YJL166W, strain qcr8, active compounds read low 0.978 | locus YJL168C, strain set2, active compounds read low 1.02 | locus YJL187C, strain SWE1 (second series), active compounds read low 0.997
active: locus YBR021W, strain FUR4, active compounds read low 0.796 | locus YGR229C, strain SMI1, active compounds read low 0.572 | locus YIL066C, strain RNR3, active compounds read low 0.852
